Sensor-assay potency score (higher = more potent) data for 40 sequences are collected here from the OligoGym collection.
Note: reference of the scale not given here.

The first assay has as its target APOA4. Kind of assay: pooled miR-30 sensor sort-seq; sequence = guide strand. The note with it: shRNA.
Consider TTCTTCATCTGGAAGGTCAGGC, for which the sensor-assay potency score (higher = more potent) is 0.31.
The same measure, in the same setting: the result for TTTCTGGAGATGTTCCACGGCC reads -0.87.
As to TCTTCTGCAGGTCACCTGCGTA, the sensor-assay potency score (higher = more potent) was -1.37.
The same measure, in the same setting: the result for TTGAGCTCCTCCACGTTCTGGT reads 0.494.
As for TCCACGTTCTGGTCGATCTTGG, the sensor-assay potency score (higher = more potent) was -1.41.
The same measure, in the same setting: in the case of TTCTCCTTGAAGGTGCTGAAGA it was -1.33.

The next assay has as its target APOBEC1. The assay is described as above. The note with it: shRNA.
As to TTTTGTTGATCCATGTGCCAAA, the sensor-assay potency score (higher = more potent) was -1.26.
On the same count and under the same terms, the result for TTGAAATCTTTAAACAGGGTGG reads 0.0773; that for TAACAAGGTCCCTGAGACCTTG, -0.747.
Still for that read-out and setting: in the case of TTGCCGATTTTGTTGATCCATG it was -1.51.
Same read-out and setting: in the case of TTTAGTGGGTCATCATTGCTTG it was -0.449.
ATAATCTGAATAGTTACTCCAC displayed a sensor-assay potency score (higher = more potent) of 0.108.
As to TTTCGTAGAGCAGACAGGCCTC, the sensor-assay potency score (higher = more potent) is -0.178.
TAAAATTAACTTCCACGTGATT showed a sensor-assay potency score (higher = more potent) of -0.973.
In turn, TACAACATCATCCACAGAGGTG had a sensor-assay potency score (higher = more potent) of -0.853.
In the case of TAGAGTCACACCAGGGTGCCGA, the sensor-assay potency score (higher = more potent) is -0.942.
TTAAACAGGGTGGAAGACTTAG returned a sensor-assay potency score (higher = more potent) of -0.633.
Turning to TTTTTGCCTGAGCTTCGCCAGA, the sensor-assay potency score (higher = more potent) is -1.38.
The same measure, in the same setting: in the case of TAGAAGACGTCAAACTCCCAGG it was -0.81; in that of TTAACTTCCACGTGATTGGTGG, 0.311.
The same measure, in the same setting: in the case of TAATCTGAATAGTTACTCCACT it was -0.77; in that of TGAAAATCTCTTTCTGACGTAA, -0.0382; in that of TAGAATTATGCAGTGCAGCTCC, 0.275.
The same measure, in the same setting: the result for TAGTTGACAAAATTCCTCCAGC reads 0.113; that for TATAAAATTAACTTCCACGTGA, 0.0953; that for TCCACTGTTAACAAGGTCCCTG, -0.838.
With TTTTTATAAAATTAACTTCCAC, the sensor-assay potency score (higher = more potent) is -0.469.
On the same count and under the same terms, the result for TTGATTTCGTAGAGCAGACAGG reads -1.09; that for TTTTATAAAATTAACTTCCACG, -0.657; that for AATTATGCAGTGCAGCTCCAGT, -0.901.

The target of a further assay is APOBEC3A. The assay is described as above. The note with it: shRNA.
As to TGGTCCATCTTGACCGAGGTGC, the sensor-assay potency score (higher = more potent) was -0.749.
As to AATCTTACTATTGTGTACTTGG, the sensor-assay potency score (higher = more potent) came to 0.0307.
The same measure, in the same setting: the result for TGCTGGTCCATCTTGACCGAGG reads -1.28.
The sequence TTCGTAGCACAGGTAGGTCTTA gave a sensor-assay potency score (higher = more potent) of -0.473.
On the same count and under the same terms, in the case of TGTGGATCCATCAAGTGTCTGG it was -0.129.
With TTAAATTCATCGTAGGTCATGA, the sensor-assay potency score (higher = more potent) stood at 0.00462.
Still for that read-out and setting: in the case of TAAAAATCTACTTGATCGGGAG it was 0.575.
Same read-out and setting: the result for TTAGTCTAGATATGAAGCCAAA reads -1.73; that for TTGATCGGGAGCATACTGCTTT, 0.642.
As to TTAAAAATCTACTTGATCGGGA, the sensor-assay potency score (higher = more potent) is 0.68.
